Values joined by “and” are separate entries in the source; they are usually repeats but may differ in a detail not shown here. Equal entries are not always repeated.
Columns and labels:
[1] = target: Dual specificity protein kinase CLK3 (Homo sapiens) (UniProt P49761); details: at 1 µM;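 also: each value is the mean inhibition of CLK3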
[2] = target: Dual specificity tyrosine-phosphorylation-regulated kinase 1A (Homo sapiens) (UniProt Q13627); details: at 0.1 µM
[3] = target: Dual specificity tyrosine-phosphorylation-regulated kinase 1A (Homo sapiens) (UniProt Q13627); details: at 1 µM
[4] = target: Dual specificity tyrosine-phosphorylation-regulated kinase 1B (Homo sapiens) (UniProt Q9Y463); details: at 0.1 µM
Chain of Dual specificity tyrosine-phosphorylation-regulated kinase 1B (Homo sapiens) (Q9Y463 whole entry, looked up): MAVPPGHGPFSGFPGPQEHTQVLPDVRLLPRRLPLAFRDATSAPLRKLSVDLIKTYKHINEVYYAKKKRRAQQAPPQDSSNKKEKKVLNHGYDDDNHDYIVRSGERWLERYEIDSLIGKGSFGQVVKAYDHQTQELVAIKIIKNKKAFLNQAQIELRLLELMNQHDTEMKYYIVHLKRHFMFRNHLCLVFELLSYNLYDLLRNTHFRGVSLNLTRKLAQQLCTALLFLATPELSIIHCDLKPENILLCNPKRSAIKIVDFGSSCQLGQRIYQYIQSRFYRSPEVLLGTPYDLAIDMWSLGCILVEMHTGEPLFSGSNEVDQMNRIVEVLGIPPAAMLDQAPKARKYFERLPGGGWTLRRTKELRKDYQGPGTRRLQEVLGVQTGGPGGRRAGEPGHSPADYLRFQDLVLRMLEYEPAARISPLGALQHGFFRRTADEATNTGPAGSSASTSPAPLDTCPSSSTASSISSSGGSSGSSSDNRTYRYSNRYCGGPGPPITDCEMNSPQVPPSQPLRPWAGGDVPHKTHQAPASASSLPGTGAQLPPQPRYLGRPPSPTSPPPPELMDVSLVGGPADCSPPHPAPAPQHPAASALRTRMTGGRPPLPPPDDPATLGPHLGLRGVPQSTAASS

[5] = target: Dual specificity tyrosine-phosphorylation-regulated kinase 1B (Homo sapiens) (UniProt Q9Y463); details: at 1 µM
[6] = target: T1, Dual specificity tyrosine-phosphorylation-regulated kinase 2 (Homo sapiens) (UniProt Q92630); details: at 0.1 µM
T1 sequence (whole entry): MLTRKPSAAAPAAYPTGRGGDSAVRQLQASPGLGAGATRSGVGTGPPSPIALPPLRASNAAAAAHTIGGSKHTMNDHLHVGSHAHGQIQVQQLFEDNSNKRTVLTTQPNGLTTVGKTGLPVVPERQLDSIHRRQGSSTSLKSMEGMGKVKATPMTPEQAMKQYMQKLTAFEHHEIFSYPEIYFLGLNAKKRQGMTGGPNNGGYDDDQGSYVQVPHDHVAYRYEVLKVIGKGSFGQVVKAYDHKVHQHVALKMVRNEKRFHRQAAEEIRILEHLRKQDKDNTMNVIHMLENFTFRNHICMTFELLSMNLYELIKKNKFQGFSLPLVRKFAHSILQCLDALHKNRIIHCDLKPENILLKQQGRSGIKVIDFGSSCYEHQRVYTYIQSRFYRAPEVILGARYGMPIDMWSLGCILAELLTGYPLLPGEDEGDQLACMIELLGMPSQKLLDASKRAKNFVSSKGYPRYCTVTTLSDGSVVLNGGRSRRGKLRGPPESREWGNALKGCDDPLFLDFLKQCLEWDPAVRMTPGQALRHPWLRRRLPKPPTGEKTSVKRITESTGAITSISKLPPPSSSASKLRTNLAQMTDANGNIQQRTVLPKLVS

[7] = target: T1, Dual specificity tyrosine-phosphorylation-regulated kinase 2 (Homo sapiens); details: at 1 µM
[8] = target: Glycogen synthase kinase-3 alpha (Homo sapiens) (UniProt P49840); details: at 0.1 µM
Chain of Glycogen synthase kinase-3 alpha (Homo sapiens) (P49840 2-483 limits assumed): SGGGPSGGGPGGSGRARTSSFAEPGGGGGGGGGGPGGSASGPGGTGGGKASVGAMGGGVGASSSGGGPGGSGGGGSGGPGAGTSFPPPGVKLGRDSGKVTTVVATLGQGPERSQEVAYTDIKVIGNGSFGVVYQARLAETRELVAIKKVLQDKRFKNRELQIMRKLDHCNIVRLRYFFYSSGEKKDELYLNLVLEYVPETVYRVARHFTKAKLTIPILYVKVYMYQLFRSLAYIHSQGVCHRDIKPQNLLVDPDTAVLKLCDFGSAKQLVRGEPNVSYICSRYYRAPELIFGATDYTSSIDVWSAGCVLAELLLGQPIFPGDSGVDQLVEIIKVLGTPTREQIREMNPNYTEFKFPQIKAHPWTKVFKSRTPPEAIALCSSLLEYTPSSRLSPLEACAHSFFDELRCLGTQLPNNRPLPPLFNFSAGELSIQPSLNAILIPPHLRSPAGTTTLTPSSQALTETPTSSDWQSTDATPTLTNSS

[9] = target: Glycogen synthase kinase-3 alpha (Homo sapiens) (UniProt P49840); details: at 1 µM
[10] = target: Glycogen synthase kinase-3 beta (Homo sapiens) (UniProt P49841); details: at 0.1 µM;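 also: values are mean percent inhibition of GSK3B activity, from the GSK Published Kinase Inhibitor Set (PKIS) screening dataset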
Chain of Glycogen synthase kinase-3 beta (Homo sapiens) (P49841 whole entry, looked up): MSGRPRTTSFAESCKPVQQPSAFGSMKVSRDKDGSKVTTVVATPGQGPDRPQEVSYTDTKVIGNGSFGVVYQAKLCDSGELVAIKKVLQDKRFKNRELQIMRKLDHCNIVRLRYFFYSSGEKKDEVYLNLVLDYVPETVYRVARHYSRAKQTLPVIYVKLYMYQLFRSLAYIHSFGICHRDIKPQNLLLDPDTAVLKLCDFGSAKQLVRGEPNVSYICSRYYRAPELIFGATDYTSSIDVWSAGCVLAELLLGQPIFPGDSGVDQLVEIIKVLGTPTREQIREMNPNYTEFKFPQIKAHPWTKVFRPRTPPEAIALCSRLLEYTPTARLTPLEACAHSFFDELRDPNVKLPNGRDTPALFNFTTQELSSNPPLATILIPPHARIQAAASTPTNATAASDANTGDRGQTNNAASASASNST

Chain of Dual specificity protein kinase CLK3 (Homo sapiens) (P49761 whole entry, looked up): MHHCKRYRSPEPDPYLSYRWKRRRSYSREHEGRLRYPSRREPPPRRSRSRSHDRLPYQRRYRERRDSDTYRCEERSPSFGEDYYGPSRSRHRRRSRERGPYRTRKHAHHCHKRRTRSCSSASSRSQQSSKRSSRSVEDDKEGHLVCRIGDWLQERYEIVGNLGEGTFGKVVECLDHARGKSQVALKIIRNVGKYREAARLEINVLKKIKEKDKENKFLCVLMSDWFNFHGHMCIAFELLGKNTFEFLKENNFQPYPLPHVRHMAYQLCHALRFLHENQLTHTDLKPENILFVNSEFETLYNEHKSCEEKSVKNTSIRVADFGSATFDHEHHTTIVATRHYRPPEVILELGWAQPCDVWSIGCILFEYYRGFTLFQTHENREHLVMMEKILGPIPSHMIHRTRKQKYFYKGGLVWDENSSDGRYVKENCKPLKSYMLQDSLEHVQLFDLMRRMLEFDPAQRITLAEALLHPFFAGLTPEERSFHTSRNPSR

| SMILES | inhibition [1] | inhibition [2] | inhibition [3] | inhibition [4] | inhibition [5] | inhibition [6] | inhibition [7] | inhibition [8] | inhibition [9] | inhibition [10] |
| --- | --- | --- | --- | --- | --- | --- | --- | --- | --- | --- |
| O=C(Nc1n[nH]c2nnc(-c3cccnc3)cc12)C1CC1 | 1.3% | 73.8% | 93.2% | 69.1% | 81% | 20.6% | 75% | 80.5% | 82.4% | 80% |
| CNC(=O)c1ncccc1Nc1nc(Nc2cc3c(cc2OC)CCCN3C(=O)CN(C)C)nc2[nH]ccc12 | 4.34% | 3.21% | 12.5% | 0.36% | 8.48% | 3.42% | 8.03% | 7.2% | 15.6% | 6.12% |
| CN1CCC(C(=O)Nc2n[nH]c3nc(-c4ccc(O)cc4)c(Br)cc23)CC1 | 3.67% and 4.52% | 9.4% and 10.2% | 43.4% and 51.8% | 29.6% and 27.7% | 66.8% and 67% | 6.68% and 6.28% | 33.7% and 34% | 78.2% and 80.5% | 83.2% and 81.7% | – |
| CN(c1ccc(NC(=O)NCCN2CCOCC2)cc1)c1ccnc(Nc2ccc(CS(C)(=O)=O)cc2)n1 | 1.43% | 1.69% | 3.45% | -0.71% | 2.44% | 1.44% | 3.05% | 4.05% | 8.02% | 4.49% |
| N#Cc1ccc2c(-c3ccnc(NC4CC4)n3)c(-c3ccc(F)cc3)nn2c1 | -0.84% | 1.91% | 0.14% | -0.4% | -2.94% | 0.64% | -0.6% | 5.27% | 24.3% | 8.49% |
| Cc1c2ccc(N(C)c3ccnc(Nc4cccc(S(N)(=O)=O)c4)n3)cc2nn1C | 1.11% | -1.03% | 1.54% | -3.31% | -2.73% | 2.38% | 2.71% | -0.44% | 6.37% | -0.25% |
| Cc1ccc(-c2cc3c(NC(=O)C4CC4)ncnc3o2)cc1 | 7.45% | 4.14% | 12.6% | 1.1% | 4.52% | 2.48% | 8.21% | 12.4% | 48.7% | 7.9% |
| COc1cc(Nc2ncc(-c3ccccc3)o2)cc(OC)c1 | 1.09% | 3.59% | 6.1% | -8.51% | 0.86% | 2.09% | 1.69% | 3.75% | 14.6% | 2.47% |
| CS(=O)(=O)Nc1ccc(-c2cc(-c3ccccc3)cc(C(N)=O)c2N)cc1 | -0.57% | 0.57% | 4.13% | 0.32% | 1.12% | 0.61% | 2.18% | 1.48% | 3.56% | 0.94% |
| CC(C)c1ccc(-c2cc(-c3c[nH]nc3-c3ccccn3)ccn2)cc1 | 0.76% | 0.59% | 2.33% | 0.57% | 1.3% | 0.98% | 0.3% | 0.61% | 2.95% | -0.15% |
| NS(=O)(=O)c1cccc(N/C=C2\C(=O)Nc3ccccc32)c1 | 3.43% | 4.67% | 7.61% | 1.69% | 4.25% | 3.56% | 9.5% | 4.32% | 20% | 3.36% |
| CN(C)CCNC(=O)Nc1ccc(N(C)c2ccnc(Nc3ccc(CS(C)(=O)=O)cc3)n2)cc1 | 2.89% | 2.86% | 5.24% | 1.37% | 1.57% | 2.66% | 4.33% | 1.56% | 4.32% | 0.61% |
| Nc1nccc(-c2c(-c3ccc(F)cc3)ncn2C2CCNCC2)n1 | 1.14% and 2.38% | 0.55% and 2.23% | 3.87% and 4.35% | 2.09% and 2.37% | 5.26% and 3.56% | -3.5% and -0.2% | 1.66% and -0.95% | 0.13% and 1.29% | 2.91% and 3.54% | -1.49% and 2.54% |
| CS(=O)(=O)CCNCc1ccc(-c2ccc3ncnc(Nc4ccc(OCc5ccccc5)cc4)c3c2)o1 | 0.48% | 1.93% | 4.22% | -0.07% | 1.88% | 5.3% | 2.62% | 2.32% | 3.44% | 1.65% |
| COc1cccc(Nc2nccc(-c3cnn4ncccc34)n2)c1 | 65.3% | 77.4% | 88.3% | 81.5% | 90% | 5.88% | 37.6% | 60.7% | 79.5% | 59.7% |
| O=C1Nc2ccccc2/C1=C1\CCc2cc(O)ccc21 | 3.11% | 7.28% | 34% | 2.1% | 17.7% | 5.9% | 24.7% | 3.11% | 10.5% | 1.77% |

| SMILES | inhibition [1] | inhibition [2] | inhibition [3] | inhibition [4] | inhibition [5] | inhibition [6] | inhibition [7] | inhibition [8] | inhibition [9] | inhibition [10] |
| --- | --- | --- | --- | --- | --- | --- | --- | --- | --- | --- |
| N#Cc1cccc(Nc2ncc(-c3ccccc3)o2)c1 | 1.97% | 1.47% | 5.95% | -0.09% | 3.53% | 0.71% | 2.45% | 5.76% | 25.6% | 2.85% |
| COc1ccccc1-c1cc(/C=C2\C(=O)Nc3ncc(Br)cc32)cc(Br)c1O | 9.88% | 2.51% | 11.2% | 0.86% | 4.16% | 3.68% | 4.79% | 4.73% | 10% | 5.17% |
| CNC(=O)c1sc(-n2cnc3cc(OC)c(OC)cc32)cc1OCc1ccccc1C(F)(F)F | -0.08% | 1.4% | 2.18% | -0.95% | 0.23% | 2.15% | 1.34% | 2.13% | 5.93% | 1.12% |
| CCn1c(-c2nonc2N)nc2cncc(C(=O)NCCNC)c21 | 9.74% | 20.8% | 72.4% | 9.71% | 54.7% | 7.99% | 37.2% | 10.2% | 49.7% | 6.83% |
| Cn1c(-c2nonc2N)nc2cnccc21 | 7.43% | 25.1% | 69.3% | 11.7% | 51.4% | 2.37% | 10.1% | 10.1% | 52.1% | 5.71% |
| CCN1CCC(C(=O)Nc2n[nH]c3nnc(-c4cccc(F)c4F)cc23)CC1 | 0.77% | 14.4% | 61% | 12.9% | 54.3% | -0.03% | 2.26% | 85.3% | 89.9% | 80.9% |
| Nc1ncnc2occ(-c3ccc(NC(=O)Nc4cc(C(F)(F)F)ccc4F)cc3)c12 | 2.26% and 0.21% | 1.15% and 1.58% | 4.22% and 0.86% | 1.3% and 0.83% | 2.57% and 1.79% | 2.49% and -1.01% | 3.45% and -1.47% | 7.6% and 1.13% | 17.5% and 6.32% | 7.23% and 1.21% |
| CN1CCN(Cc2ccc(-c3cc4ncnc(Nc5ccc(OCc6cccc(F)c6)c(Cl)c5)c4s3)o2)CC1 | 0.78% and 2.08% | 2.29% and 3.65% | 3.25% and 6.67% | -1.48% and 1.67% | -0.65% and 3.95% | 2.17% and 3.19% | 1.22% and 4.53% | 4.34% and 12.6% | 3.93% and 13.7% | 2.82% and 10.6% |
| COc1cccc(-n2ncc3c(N/N=C/c4ccc(C(=O)NCCN(C)C)cc4)ncnc32)c1 | 31.7% | 38.1% | 71.6% | 17.8% | 57.1% | 20.9% | 66.3% | 71.9% | 82.7% | 66.3% |
| CS(=O)(=O)CCNCc1ccoc1-c1ccc2ncnc(Nc3ccc(OCc4ccccc4)cc3)c2c1 | -0.94% | 1.18% | 2.26% | -1.48% | -0.06% | 0.79% | -1.66% | 4.65% | 5.47% | 2.8% |
| CC1=C(C(=O)Nc2ccc3[nH]ncc3c2)C(c2ccc(F)cc2)N=C(c2ccc(C(F)(F)F)nc2)N1 (centres undefined) | 2.08% | 1.92% | 2.39% | 1.23% | 1.37% | 1.37% | 1.27% | 1.54% | 4.37% | 1.95% |
| COc1ccc2ncn(-c3cc(O[C@H](C)c4ccccc4C(F)(F)F)c(C(N)=O)s3)c2c1 | 0.85% | 0.11% | 2.44% | 0.37% | 1.63% | -0.29% | 1.33% | -0.19% | 4.58% | -0.14% |
| Nc1nonc1-c1nc2cnccc2n1C1CC1 | 2.54% and -2.2% | 22% and 20.1% | 65.5% and 61.9% | 13.7% and 10.7% | 55.7% and 52.9% | 4.16% and 3.22% | 19.6% and 19.7% | 25% and 21.2% | 70.2% and 63.7% | 21.5% and 17.6% |
| Cc1cc(O)cc(C)c1/C=C/c1cncc(C(=O)OC(C)(C)C)c1 | 6.2% | 5.61% | 8.73% | 3.58% | 7.3% | 1.52% | 3.56% | 4.43% | 8.44% | 4.6% |
| CS(=O)(=O)CCNCc1ccc(-c2ccc3ncnc(Nc4ccc(OCc5cccc(C(F)(F)F)c5)cc4)c3c2)o1 | 1.18% | 2.76% | 5.29% | -0.58% | 1.03% | 3.45% | 6.22% | 2.81% | 1.39% | 1.65% |
